Source: PubChem BioAssay AID1460 (National Center for Advancing Translational Sciences (NCATS), 2008)
Among all 270,000 compounds or so, about 5,800 (2.1%) were called active. Roughly 16% stayed inconclusive and do not appear here. Calls follow the shape of the dose curve; as a rule, active = well fitted inhibition curve with a large enough effect; inconclusive = small, poorly fitted or top-dose-only effect; inactive = flat fitted curve, though single readings scatter. What follows is part of a selection rich in actives, with near analogues and random picks from the rest. The source holds several records for some structures; these can differ, active in one and inactive in another.

Molecular target: Microtubule-associated protein tau (Homo sapiens) (UniProt P10636)
Assay: qHTS for Inhibitors of Tau Fibril Formation, Thioflavin T Binding; also: nearly all actives have a fitted effect of over 55% in size
Details: recombinant tau K18 P301L (four-repeat tau fragment), heparin-induced fibrillization, ThT fluorescence; series mostly up to 57.4 µM; activity, negative = inhibition: at the top concentration
Method in brief: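 Heparin-induced (20 uM) aggregation of recombinant human K18 P301L tau, 15 uM unlabeled with 0.24 uM labeled, pH 7 acetate buffer, 6 hr at 37 C with compound. Fibrils quantified by 30 uM ThT fluorescence after 1 hr ambient incubation.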
% is scaled to controls: 0 for no effect and ±100 for the full control effect; potency is read from the fitted curve at half-maximal effect.

Chain of Microtubule-associated protein tau (Homo sapiens) (P10636 561-689 P618L limits assumed): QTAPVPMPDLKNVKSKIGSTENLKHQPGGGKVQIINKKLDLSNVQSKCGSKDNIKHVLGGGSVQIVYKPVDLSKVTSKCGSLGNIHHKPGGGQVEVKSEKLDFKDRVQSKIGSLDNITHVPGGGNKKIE

activity, negative = inhibition, inactive:
CCOc1ccc(C2C(=O)N(C3CCCCC3)CC(=O)N2CCC2=CCCCC2)cc1OC (configuration not stated) 0.595%
COc1cc(=O)[nH]c(=O)n1C(=O)Cc1ccccc1 -6.37%
CCOC(=O)C1=C(O)CSC1=Nc1cccc(Cl)c1 -2.64%
COc1cc(NC(=O)C2CCN(c3cnccn3)CC2)cc(OC)c1 0.931%
O=C(NNc1ccccn1)c1ccc(Cl)nc1 -1.76%
Cc1ccc(NC(=O)C2CCN(S(=O)(=O)c3cc(-c4noc(C)n4)ccc3C)CC2)c(C)c1 12.4%
COC(=O)CCCC1=CC2=CC(=O)C(C)(OC(=O)c3cccs3)C(=O)C2=CN1c1cccc(C#N)c1 (configuration not stated) -5.58% [at 11.5 µM]
COC(=O)CCCC1=CC2=CC(=O)C(C)(OC(=O)c3cccs3)C(=O)C2=CN1c1ccc(CO)cc1 (configuration not stated) -2.21% [at 11.5 µM]
COc1ccc(/C=C/NC(=O)Cc2ccc(OC)c(OC)c2)cc1 -4.15% [at 11.5 µM]
Cc1ccc(/C=N/NC(=O)CSc2ccccn2)o1 -22%
Cc1ccc(S(=O)(=O)c2ccc(Oc3ccccc3)cc2)cc1 -5.65%
COc1ccc(C2C(=O)N(C3CCCCCC3)CC(=O)N2CCc2ccc(Cl)cc2)cc1OC (configuration not stated) -5.92%
CCC(Sc1nnc(-c2ccc(OC)cc2)c(-c2ccc(OC)cc2)n1)C(=O)NC1CCCCC1 (configuration not stated) 3.2%
O=C(CCc1cn(Cc2ccc(F)cc2)c2ccccc12)NC1CCCCC1 -4.41%
COC(=O)c1ccc(NC(=O)c2cc(S(=O)(=O)N3CCC(C)CC3)cn2C)cc1 7.77%
Cc1c(CNC(C)c2ccccc2)c(C(=O)O)c(C)n1Cc1c(F)cccc1Cl (configuration not stated) -8.01%
CC(C)OC(=O)CN1C(=O)C(=O)c2ccccc21 -13.1%
N#Cc1cc([N+](=O)[O-])ccc1Oc1cccc(/C=N/NC(=O)c2ccc(Cl)cc2)c1 -6.07%
Cc1cc(C)n(-c2ccc(C(=O)O)cc2[N+](=O)[O-])n1 2.36%
COc1ccc(Cc2nc3ccc(C(=O)NCc4ccccc4Cl)cc3o2)cc1 -9.09%
CCOc1ccc(-n2nc3ccc(NC(=O)c4ccc(OC)c(Cl)c4)cc3n2)cc1 -17.4%
O=C(CN1CCN(Cc2ccccc2)CC1)NC(c1ccccc1)c1ccccc1 -6.32%

Potency, active:
Cc1oc2cc([N+](=O)[O-])c(O)c([N+](=O)[O-])c2c1C(=O)c1ccc(Br)cc1 10 µM
COC(=O)CCCC1=CC2=CC(=O)C(C)(OC(=O)c3cccs3)C(=O)C2=CN1c1cccc(C#N)c1 (configuration not stated) 31.6 µM
Cc1cc(C)c([N+](=O)[O-])cc1-c1ccc(/C=N/NC(=O)c2nonc2N)o1 5.01 µM
Cc1cccc(N=C2NN=C(c3c[nH]c4ccccc34)CS2)c1 2.82 µM
CS(=O)(=O)c1ccc2c(c1)SC1=NC(=O)/C(=C/c3ccco3)C(=N)N12 7.08 µM
